The list is not random: actives were taken first. Their share in the collection is about 6.9%.
Beta cell apopt: inhibitors of cytokine-induced beta cell apoptosis, primary screen, luminescence. INS-1E cytokine-induced death, ATP luminescence, 48 h; percent of positive-control rescue, neutral wells zero. protection from apoptosis, % (concentration not given with the values). 300,000 compounds, 0.8% hits. AID 435005, 2010;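 active = Every replicate reaches about 75%, or at least half do and their mean reaches it too, limit read from the data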;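 note: 0% = cytokine-treated negative control wells and 100% = positive control rescue; higher means more ATP so stronger rescue from cytokine killing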
GRIN3A LBD mod: binders of NR3A ligand-binding domain, primary screen, biophysical, differential scanning fluorimetry, uHTS; Glutamate receptor ionotropic, NMDA 3A (GRIN3A) ligand-binding domain; NR3A LBD differential scanning fluorimetry, Tm shift; 0% = protein alone, 100% = glycine-bound protein; Tm shift relative to glycine control, % at 25 µM; 340,000 compounds, 2.5% hits; AID 1259313, 2017;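 active = melting temperature shift of at least 10% of the positive control shift, at one fixed dose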
MPTP block: mitochondrial permeability transition pore inhibitors, primary screen, biochemical, isolated mouse mitochondria, absorbance | AID 602449, 2012 | inhibition, % at 10 µM | 360,000 compounds, 1.4% hits | Ca2+ swelling absorbance, 30 min;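 active = inhibition of 50% or more, scaled per plate between neutral and stimulator controls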;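 note: 0% = DMSO wells given calcium and 100% = 1 mM EGTA wells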
CSC inhib: cancer stem cell viability inhibitors, primary screen, luminescence | 300,000 compounds, 1.1% hits | AID 2717, 2010 | cancer stem cell-like cells viability | inhibition, % at 7.5 µM; in the data active = inhibition above about 75%; tested in HMLE shEcad cells
Mdm2 MdmX PPI: inhibitors of human Mdm2-MdmX association, primary screen, cell-based, luminescence, split luciferase, SaOS-2, uHTS; Protein Mdm4 (Homo sapiens) + E3 ubiquitin-protein ligase Mdm2 (Homo sapiens), …; 330,000 compounds, 3% hits; inhibition, % at 8 µM; SaOS-2 split-luciferase Mdm2/MdmX complementation;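 active = inhibition of at least 50% at 8 µM in the primary screen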
SKKanGAS inh: S. pyogenes SKKanGAS growth inhibitors in kanamycin, primary screen, streptokinase expression inhibitor project, SKKanGAS strain, BacTiter-Glo luminescence. 6 h. inhibition, % at 7.5 µM. 300,000 compounds, 1.3% hits. AID 1662, 2009;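 active = mean replicate score, as percent of positive control median, at least 50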;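 note: strain carries kanamycin resistance gene driven by streptokinase promoter and grows in 40 µg/ml kanamycin; loss of luminescence reflects streptokinase promoter inhibition or plain growth inhibition; 0% = median of DMSO wells and 100% = positive control at its reference dose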
Mdm2 MdmX conf: Mdm2-MdmX complex disruptors, retested hits, confirmation, luminescence, single concentration; shares compounds with Mdm2 MdmX PPI; Mdm2-MdmX binding, luminescent assay; inhibition, % at 8 µM; 10,000 compounds, 55% hits; in the data active = inhibition above about 40%
Full FLuc ctr: full-length luciferase signal inhibition, confirmation, counter-screen for Mdm2/MdmX interaction inhibitor project, cell-based, single concentration, SaOS-2; AID 504607, 2011; 6,200 compounds, 77% hits; SaOS-2 full-length luciferase counterscreen, luminescence; shares compounds with Mdm2 MdmX PPI; inhibition, % at 8 µM;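 active = mean inhibition at 8 µM reaching about 37%, which flags the compound as non-specific, limit read from the data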;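 note: p53-null SaOS-2 cells with luciferase driven by a doxycycline-inducible promoter; compound on cells about two nights before reading with doxycycline added after day one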
Starred values were filed as active, the others as inactive; . = no result shown.

SMILES | Beta cell apopt | GRIN3A LBD mod | MPTP block | CSC inhib | Mdm2 MdmX PPI | SKKanGAS inh | Mdm2 MdmX conf | Full FLuc ctr
CC(OC(=O)CCCN=C1NS(=O)(=O)c2ccccc21)C(=O)Nc1ccccc1F (stereo not given) | -3 | 0 | 0 | -1 | 2 | -6 | . | .
COC(=O)[C@@]1(C)[C@H]2C(=O)N(Cc3ccccc3)C(=O)[C@H]2[C@H]2CN(C)C(=NC3CCCCC3)N21 | . | -3 | 0 | . | -23 | . | . | .
Cc1ccccc1[C@]1(C)ON(c2ccccc2C(F)(F)F)C1=O | -12 | . | . | 55 | 80* | . | 46* | 59*
COc1ccc(-c2cc3c(=O)n(CC(=O)NC4CCN(Cc5ccccc5)CC4)ncn3n2)cc1 | 8 | -1 | 1 | -8 | 69* | -13 | 13 | .
COc1cccc(NC(=O)CSc2nnc(-c3cc(C)n(-c4ccccc4)c3C)o2)c1 | 0 | -1 | 2 | 65 | 82* | 24 | 83* | 59*
CC(C)CC(=O)NC(=S)Nc1nc(-c2ccccc2)cs1 | -7 | -2 | 4 | 1 | . | -11 | . | .
Cc1sc2nc(CSC(C)C(=O)N(C)CC(=O)Nc3ccccc3C(F)(F)F)[nH]c(=O)c2c1C (stereo not given) | -6 | 1 | 7 | -7 | 51* | 5 | 27 | .
Cc1cc(C)nc(/N=C(\N)Nc2ccc(OCc3ccccc3)cc2)n1 | 45 | 0 | 34 | 44 | 54* | -1 | 35 | .
Cc1cc(C)c(OCC(=O)Nc2nnc(-c3ccco3)o2)c(C)c1 | -1 | -3 | 1 | 12 | -8 | 7 | . | .
CCOC(=O)c1c(NC(=O)c2ccco2)sc2c1CCCC2 | 1 | 1 | 4 | 7 | 10 | -4 | . | .
CCOc1cc(S(=O)(=O)NCc2ccc(OC)cc2)c(OCC)cc1-n1cnnn1 | 1 | 3 | -1 | . | 51* | . | 45* | 86*
C#CNC(=O)C1(CC=C)CCNCC1 | -10 | 2 | -1 | -3 | -48 | -2 | . | .
CCN(C(=O)COC(=O)c1ccccc1Oc1ccccc1)c1c(N)n(Cc2ccccc2)c(=O)[nH]c1=O | . | 0 | 1 | . | . | . | . | .
O=C(CN(Cc1ccccc1)C(=O)CCC(=O)Nc1ccccn1)NCc1ccc(F)cc1 | -2 | -2 | 0 | 7 | 10 | -2 | . | .
Cc1cccc(C)c1NC(=O)C1(C)CSCC(=O)N1CCCN1CCOCC1 (stereo not given) | . | . | 0 | . | . | . | . | .
C=CCOc1c(Cl)cc(C(=S)N2CCCC2)cc1OCC | . | 2 | 1 | 68 | 58* | 5 | 28 | .
Cc1[nH]c2ccccc2c1CC#N | -2 | 1 | 3 | -16 | 14 | -4 | . | .
CCCN(CC1CC1)C(=S)Nc1ccccc1F | -7 | 1 | -1 | 3 | 30 | 11 | . | .
CC(C)(C)OC(=O)N[C@@H](Cc1ccccc1)c1nnc(S(=O)(=O)Cc2ccccc2)o1 | 49 | . | . | 131* | 100* | . | 70* | 0
